Assay results from the OligoGym collection.

What follows are sequences tested against BDH2 (assay: pooled miR-30 sensor sort-seq; sequence = guide strand). Details: shRNA.
Also: reference of the scale not given here.

| Sequence | sensor-assay potency score (higher = more potent) |
| --- | --- |
| TTTGTTTCTTCTTTGTGACATC | -0.953 |
| TATTGCCAGATTTCTGAGCAAG | -1.16 |
| TTGGTTGTGCTGTACACACATC | -1.05 |
| TTCCATGATGGACAAAACCAGC | -1.2 |
| TTACATAAGCAGATTCATCAGA | 0.11 |
| AAACTGATCAATTTGTTTCTTC | 0.524 |
| TTCACAACTCCTTTGACGCTGG | 0.0987 |
| TTCTTTCTTGTAGAGATGGCGT | -0.55 |
| TTGGACTCATTAATGTCTGTGG | -0.0604 |
| TTAAAGAGAACATCAAGTCTCT | 0.782 |
| TTGATCATCAGGTACATGCTGC | 0.603 |
| TAATATTGCCAGATTTCTGAGC | -0.452 |

Each sequence was assayed against BEST2 in the same assay as above. Details: shRNA.

| Sequence | sensor-assay potency score (higher = more potent) |
| --- | --- |
| TTCAGGTTTTCAAACTTCTTGC | -0.208 |
| TAGCGCATGAGTGTGCGCCGGT | -0.558 |
| AAGCGCTTGAACACCGCGGTGC | 0.183 |
| AACTTCTTGCGCTCCTCGCGGG | -0.5 |
| ATAAATCACAAGCTTCTCGAAG | -0.809 |
| TAGTGAAAGAGCATTCCACATT | -0.946 |
| TACGCTAATCCAGTCATAGTGA | -0.195 |
| TTAAGGGCGCTGTTGTCGCGGA | -1.06 |
